PubChem BioAssay AID1159580 (chemical genetic matrix, 2015)
Where “and” joins values, the source holds several entries; their conditions need not be identical. Equal values may be shown once. In all, about 5,500 compounds went through this assay and about 2,000 (36%) were called active. Another 18% or so got no clear call; they are omitted. No stated cut-off is given here; in the data, active means normalized growth mostly below about 0.91 (no sharp cut-off); inconclusive means no clear call, values can overlap the other calls; inactive means mostly above about 0.92. The list shows a part of the results.

Assay: chemical genetic growth profiling, strain panel (AID 1159580);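 further: tested at 20 µM; growth read once vehicle control cultures reached saturation at 30 °C; 1 = growth at the plate median or of vehicle wells; lower values mean less growth of the strain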
Conditions: S. cerevisiae deletion strains, growth OD
[1] = locus YAL013W, strain DEP1, active compounds read low
[2] = locus YJR075W, strain HOC1, active compounds read low
[3] = locus YNL322C, strain KRE1, active compounds read low

Measured: normalized growth

CNC[C@@H](O)c1ccc(O)c(O)c1
inactive: [1] 0.993 | locus YAL021C, strain ccr4, active compounds read low 1 | locus YAL026C, strain drs2, active compounds read low 0.984 | locus YAL030W, strain snc1, active compounds read low 1 | locus YBL061C, strain skt5, active compounds read low 1 | locus YBR009C, strain hhf1, active compounds read low 0.997 | locus YBR021W, strain FUR4, active compounds read low 1.02 | locus YBR023C, strain chs3, active compounds read low 1.01 | locus YBR171W, strain sec66, active compounds read low 1 | locus YBR229C, strain ROT2, active compounds read low 0.96 | locus YBR231C, strain swc5, active compounds read low 0.991 | locus YBR279W, strain paf1, active compounds read low 1 | locus YCL011C, strain gbp2, active compounds read low 1.02 | locus YCL016C, strain dcc1, active compounds read low 1.02 | locus YCL029C, strain bik1, active compounds read low 0.984 | locus YCL061C, strain MRC1, active compounds read low 1.01 | locus YCL069W, strain vba3, active compounds read low 1.01 | locus YCR088W, strain abp1, active compounds read low 1.01 | locus YDL005C, strain med2, active compounds read low 0.997 | locus YDL035C, strain GPR1, active compounds read low 0.981 | locus YDL040C, strain nat1, active compounds read low 1 | locus YDL074C, strain BRE1, active compounds read low 0.984 | locus YDL101C, strain DUN1, active compounds read low 0.986 | locus YDL185W, strain tfp1, active compounds read low 0.966 | locus YDL192W, strain arf1, active compounds read low 0.979 | locus YDR001C, strain nth1, active compounds read low 1.01 | locus YDR069C, strain doa4, active compounds read low 0.989 | locus YDR101C, strain arx1, active compounds read low 0.982 | locus YDR137W, strain rgp1, active compounds read low 1.03 | locus YDR159W, strain sac3, active compounds read low 1 | locus YDR162C, strain NBP2, active compounds read low 0.977 | locus YDR195W, strain ref2 0.989 | locus YDR297W, strain sur2, active compounds read low 0.995 | locus YDR318W, strain mcm21, active compounds read low 0.983 | locus YDR334W, strain swr1, active compounds read low 0.993 | locus YDR335W, strain msn5, active compounds read low 1 | locus YDR388W, active compounds read low 0.99 | locus YDR392W, strain spt3, active compounds read low 0.93 | locus YDR502C, strain sam2, active compounds read low 0.996 | locus YEL003W, strain gim4, active compounds read low 1 | locus YEL037C, strain rad23, active compounds read low 1 | locus YEL061C, strain CIN8 (second series), active compounds read low 1.01 | locus YEL061C, strain CIN8, active compounds read low 0.978 | locus YER015W, strain faa2, active compounds read low 1.01 | locus YER016W, strain bim1, active compounds read low 1.01 | locus YER110C, active compounds read low 0.984 | locus YER111C, strain swi4, active compounds read low 1.02 | locus YER155C, strain BEM2 (second series), active compounds read low 0.988 | locus YER155C, strain BEM2, active compounds read low 1 | locus YER167W, strain BCK2, active compounds read low 1.01 | locus YFR010W, strain ubp6, active compounds read low 0.993 | locus YGL078C, strain dbp3, active compounds read low 0.993 | locus YGL086W, strain mad1, active compounds read low 0.977 | locus YGL167C, strain pmr1, active compounds read low 1 | locus YGL173C, strain kem1, active compounds read low 1 | locus YGL227W, strain vid30, active compounds read low 1 | locus YGL240W, strain doc1, active compounds read low 0.989 | locus YGL248W, strain PDE1, active compounds read low 1 | locus YGL253W, strain hxk2, active compounds read low 1.01 | locus YGR135W, strain pre9, active compounds read low 1.04 | locus YGR229C, strain SMI1, active compounds read low 0.99 | locus YGR252W, strain gcn5, active compounds read low 1.02 | locus YHR013C, strain ard1, active compounds read low 1.04 | locus YHR027C, strain rpn1, active compounds read low 1.01 | locus YHR030C, strain SLT2, active compounds read low 0.999 and 1.05 | locus YHR079C, strain IRE1 (second series), active compounds read low 0.951 | locus YHR079C, strain IRE1, active compounds read low 1.04 | locus YHR094C, strain hxt1, active compounds read low 0.977 | locus YHR129C, strain ARP1, active compounds read low 0.999 | locus YHR142W, strain chs7, active compounds read low 1.02 | locus YHR200W, strain rpn10, active compounds read low 0.97 | locus YIL066C, strain RNR3, active compounds read low 0.986 | locus YIL073C, strain SPO22, active compounds read low 1.02 | locus YIL125W, strain kgd1, active compounds read low 0.983 | locus YIR030C, strain dcg1, active compounds read low 0.999 | locus YJL092W, strain hpr5, active compounds read low 1.01 | locus YJL095W, strain BCK1 (second series), active compounds read low 1.01 | locus YJL095W, strain BCK1, active compounds read low 1.03 and 1.07 | locus YJL115W, strain asf1, active compounds read low 0.996 | locus YJL129C, strain trk1, active compounds read low 1 | locus YJL134W, strain LCB3, active compounds read low 0.993 | locus YJL154C, strain vps35, active compounds read low 1 | locus YJL164C, strain tpk1, active compounds read low 0.995 | locus YJL166W, strain qcr8, active compounds read low 1.01 | locus YJL168C, strain set2, active compounds read low 0.987 | locus YJL187C, strain SWE1 (second series), active compounds read low 0.981 | locus YJL187C, strain SWE1, active compounds read low 1 | locus YJR043C, strain POL32, active compounds read low 0.978 | locus YJR066W, strain TOR1, active compounds read low 0.985 | [2] 0.994 | locus YKL009W, strain mrt4, active compounds read low 0.986 | locus YKL068W, active compounds read low 0.977 | locus YKL085W, strain MDH1 (second series), active compounds read low 0.996 | locus YKL085W, strain MDH1, active compounds read low 0.996 | locus YKL160W, strain elf1, active compounds read low 1.03 | locus YKR001C, strain vps1, active compounds read low 0.982 | locus YKR026C, strain gcn3, active compounds read low 1 | locus YKR091W, strain srl3, active compounds read low 1.01 | locus YLL001W, strain dnm1, active compounds read low 1.01 | locus YLL026W, active compounds read low 1 | locus YLL041C, strain sdh2, active compounds read low 1 | locus YLR027C, strain aat2, active compounds read low 1 | locus YLR039C, strain RIC1, active compounds read low 1.03 | locus YLR058C, strain SHM2, active compounds read low 0.984 | locus YLR102C, strain apc9, active compounds read low 0.968 | locus YLR113W, strain HOG1, active compounds read low 1.08 | locus YLR221C, strain rsa3, active compounds read low 1.02 | locus YLR258W, strain gsy2, active compounds read low 1.02 | locus YLR262C, strain YPT6 (second series), active compounds read low 1 | locus YLR262C, strain YPT6, active compounds read low 0.947 | locus YLR268W, strain sec22, active compounds read low 0.972 | locus YLR320W, strain mms22, active compounds read low 1.03 | locus YLR330W, strain CHS5, active compounds read low 0.992 | locus YLR342W, strain FKS1 (second series), active compounds read low 0.999 | locus YLR342W, strain FKS1, active compounds read low 1.01 | locus YLR357W, strain rsc2, active compounds read low 0.957 | locus YLR370C, strain arc18, active compounds read low 1.01 | locus YLR371W, strain rom2, active compounds read low 0.983 | locus YLR384C, strain iki3, active compounds read low 0.999 | locus YLR418C, strain cdc73, active compounds read low 0.996 | locus YML016C, strain PPZ1, active compounds read low 0.994 | locus YML032C, strain rad52, active compounds read low 0.997 | locus YML120C, strain ndi1, active compounds read low 1.03 | locus YML124C, strain tub3, active compounds read low 0.983 | locus YMR058W, strain fet3, active compounds read low 1 | locus YMR078C, strain ctf18, active compounds read low 0.99 | locus YMR125W, strain sto1, active compounds read low 0.991 | locus YMR129W, active compounds read low 1.01 | locus YMR205C, strain PFK2, active compounds read low 1.04 | locus YMR223W, strain ubp8, active compounds read low 1.02 | locus YMR231W, strain pep5, active compounds read low 0.999 | locus YMR263W, strain SAP30, active compounds read low 0.995 | locus YMR307W, strain GAS1, active compounds read low 1.05 | locus YNL067W, strain RPL9B, active compounds read low 0.992 | locus YNL071W, strain lat1, active compounds read low 1.02 | locus YNL153C, strain GIM3, active compounds read low 0.993 | locus YNL183C, strain NPR1, active compounds read low 0.99 | locus YNL209W, strain ssb2, active compounds read low 1 | locus YNL233W, strain BNI4, active compounds read low 0.999 | locus YNL248C, strain rpa49, active compounds read low 1.02 | locus YNL250W, strain rad50, active compounds read low 0.96 | locus YNL271C, strain bni1, active compounds read low 0.988 | locus YNL298W, strain CLA4, active compounds read low 0.979 | locus YNL307C, strain MCK1, active compounds read low 0.905 | locus YNL322C, strain KRE1 (second series), active compounds read low 1.02 | [3] 1 | locus YNR049C, strain mso1, active compounds read low 1 | locus YNR052C, strain pop2, active compounds read low 0.984 | locus YOL012C, strain htz1 0.8 | locus YOL147C, strain pex11, active compounds read low 0.989 | locus YOR001W, strain rrp6, active compounds read low 1.01 | locus YOR061W, strain CKA2, active compounds read low 0.967 | locus YOR069W, strain VPS5, active compounds read low 0.991 | locus YOR070C, strain gyp1, active compounds read low 1 | locus YOR080W, strain dia2, active compounds read low 0.997 | locus YOR083W, strain WHI5, active compounds read low 1.03 | locus YOR106W, strain vam3, active compounds read low 1.02 | locus YOR136W, strain idh2, active compounds read low 0.965 | locus YOR144C, strain elg1, active compounds read low 0.986 | locus YOR184W, strain ser1, active compounds read low 0.982 | locus YOR231W, strain MKK1, active compounds read low 1.07 | locus YOR265W, strain rbl2, active compounds read low 1 | locus YOR270C, strain vph1, active compounds read low 1.05 | locus YOR290C, strain snf2, active compounds read low 0.955 | locus YOR316C, strain cot1, active compounds read low 0.966 | locus YPL051W, strain arl3, active compounds read low 0.998 | locus YPL055C, strain LGE1, active compounds read low 1.02 | locus YPL078C, strain atp4, active compounds read low 1.01 | locus YPL106C, strain sse1, active compounds read low 0.984 | locus YPL240C, strain hsp82, active compounds read low 1.01 | locus YPL256C, strain CLN2, active compounds read low 1.03 | locus YPR119W, strain clb2, active compounds read low 0.968 | locus YPR141C, strain kar3, active compounds read low 0.975 | locus YPR163C, strain tif3, active compounds read low 0.986 | locus YPR167C, strain met16, active compounds read low 0.989 | strain wtn01, active compounds read low 1

CNC[C@H](O)c1ccc(O)c(O)c1
inactive: [1] 1.01 | locus YAL040C, strain CLN3, active compounds read low 1.04 | locus YCL061C, strain MRC1 (second series), active compounds read low 1 | locus YDR150W, strain NUM1, active compounds read low 1 | locus YDR363W, strain ESC2, active compounds read low 0.993 | locus YER002W, strain NOP16, active compounds read low 1.01 | locus YGR078C, strain PAC10, active compounds read low 1.02 | [2] 1 | locus YNL175C, strain NOP13, active compounds read low 1.01 | locus YNL197C, strain WHI3, active compounds read low 1.01 | locus YNL224C, strain SQS1, active compounds read low 1.01 | [3] 0.997 | locus YOR083W, strain WHI5 (second series), active compounds read low 1.02 | locus YPL241C, strain CIN2, active compounds read low 1
